This is one part of the list. No count for the full screen is at hand.
B1: HC719 (peptide)
chain: CASRSLTPCTAGNASASA
B2: HC242 (peptide)
chain: CANYATGNLPAGNASASA
B3: FS-1325 (peptide)
chain: CAFRRRGRRSAGNASASA
B4: FS-1438 (peptide)
chain: CAYHFRGRRSAGNASASA
B5: FS-679 (peptide)
chain: CAKRRRGRKSAGNASASA
B6: FS-922 (peptide)
chain: CAVKKRKGRVAGNASASA
B7: FS-3162 (peptide)
chain: CARMKRIFYRAGNASASA
B8: HC1000 (peptide)
chain: CACVVIVGRVAGNASASA
B9: HC130 (peptide)
chain: CAEVVRSTWVAGNASASA
B10: FS-1751 (peptide)
chain: CARMKRAGRVAGNASASA
B11: HC1100 (peptide)
chain: CALVNLLPAIAGNASASA
B12: HC219 (peptide)
chain: CARNLGKVIDAGNASASA

Biological target: furin, P09958
Sequence (P09958 whole entry): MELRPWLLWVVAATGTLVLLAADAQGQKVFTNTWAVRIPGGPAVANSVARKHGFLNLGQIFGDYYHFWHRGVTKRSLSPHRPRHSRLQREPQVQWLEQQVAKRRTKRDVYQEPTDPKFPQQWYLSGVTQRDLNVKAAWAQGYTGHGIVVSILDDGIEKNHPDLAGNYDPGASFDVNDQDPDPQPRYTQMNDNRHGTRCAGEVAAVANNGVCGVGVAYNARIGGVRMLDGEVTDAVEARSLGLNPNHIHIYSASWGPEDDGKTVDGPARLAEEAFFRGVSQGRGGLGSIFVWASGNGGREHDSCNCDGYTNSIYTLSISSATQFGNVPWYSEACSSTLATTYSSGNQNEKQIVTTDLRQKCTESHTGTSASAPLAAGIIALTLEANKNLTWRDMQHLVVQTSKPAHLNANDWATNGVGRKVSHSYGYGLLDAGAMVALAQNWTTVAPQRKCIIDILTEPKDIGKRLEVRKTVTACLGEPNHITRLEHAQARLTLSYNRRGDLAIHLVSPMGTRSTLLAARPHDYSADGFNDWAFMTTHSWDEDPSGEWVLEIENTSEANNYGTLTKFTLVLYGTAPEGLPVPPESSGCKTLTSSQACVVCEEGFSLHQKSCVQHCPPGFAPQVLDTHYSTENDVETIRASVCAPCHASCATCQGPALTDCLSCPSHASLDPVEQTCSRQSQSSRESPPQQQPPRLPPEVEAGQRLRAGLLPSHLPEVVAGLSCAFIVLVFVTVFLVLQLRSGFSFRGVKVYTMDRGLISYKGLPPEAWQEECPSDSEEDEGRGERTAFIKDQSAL
Test: furin cleavage Z-score vs untreated control; higher = more cleavage, active = 3.5 or more, inactive = 1 or less, 8 variable residues between constant flanks
Method in brief: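 Cleavage by purified furin was measured on 8-mer peptides fused to a cDNA oligonucleotide and held on magnetic beads by their N-terminus. Reactions (0.01 ml, 1:10 enzyme:substrate) ran 7.5, 15 or 30 min in 50 mM HEPES pH 7.5 with CaCl2 and NaCl. Released DNA was adapter-tagged by PCR and sequenced, with read counts giving abundance. Log counts versus furin-free reactions were lowess-adjusted and scaled by median absolute deviation to give the cleavage Z-score.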

Row | Sequence | furin cleavage Z-score (7.5 min) | furin cleavage Z-score (15 min) | furin cleavage Z-score (30 min)
1 | B1 | -0.572 (inactive) | -2.71 (inactive) | 0.443 (inactive)
2 | B2 | -0.747 (inactive) | 0.727 (inactive) | -1.07 (inactive)
3 | B3 | 7.29 (active) | 7.04 (active) | 5.71 (active)
4 | B4 | 8.22 (active) | 8.64 (active) | 7.23 (active)
5 | B5 | 0.804 (inactive) | 2.45 | 1.45
6 | B6 | 3.3 | 4.91 (active) | 6.5 (active)
7 | B7 | 0.804 (inactive) | 2.26 | -0.0374 (inactive)
8 | B8 | 0.746 (inactive) | -1.22 (inactive) | 1.75
9 | B9 | -1.7 (inactive) | -0.333 (inactive) | -1.26 (inactive)
10 | B10 | 5.19 (active) | 5.19 (active) | 5.87 (active)
11 | B11 | 1.21 | 0.684 (inactive) | 0.808 (inactive)
12 | B12 | -0.809 (inactive) | 0.0222 (inactive) | -1.18 (inactive)

— the supplement of paper PMC3545927
